High-throughput results deposited in PubChem BioAssay by several laboratories.
sEH activator: activators of human soluble epoxide hydrolase; activation, % at 2 µM; purified human sEH enzymatic activity, activator screen; P34913; 0.04% of 91,000 active; in the data active = activation above about 37%
CYP2C9 inhib: blocks human cytochrome P450 2C9. P11712. CYP2C9 Supersomes, luciferin-H conversion, luminescence. inhibition, % at 5 µM. 20% of 96,000 active;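 active = blocking of liver enzyme CYP2C9 beyond about 50% at 5 µM, limit read from the data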
Target sequence (P11712 whole entry, looked up): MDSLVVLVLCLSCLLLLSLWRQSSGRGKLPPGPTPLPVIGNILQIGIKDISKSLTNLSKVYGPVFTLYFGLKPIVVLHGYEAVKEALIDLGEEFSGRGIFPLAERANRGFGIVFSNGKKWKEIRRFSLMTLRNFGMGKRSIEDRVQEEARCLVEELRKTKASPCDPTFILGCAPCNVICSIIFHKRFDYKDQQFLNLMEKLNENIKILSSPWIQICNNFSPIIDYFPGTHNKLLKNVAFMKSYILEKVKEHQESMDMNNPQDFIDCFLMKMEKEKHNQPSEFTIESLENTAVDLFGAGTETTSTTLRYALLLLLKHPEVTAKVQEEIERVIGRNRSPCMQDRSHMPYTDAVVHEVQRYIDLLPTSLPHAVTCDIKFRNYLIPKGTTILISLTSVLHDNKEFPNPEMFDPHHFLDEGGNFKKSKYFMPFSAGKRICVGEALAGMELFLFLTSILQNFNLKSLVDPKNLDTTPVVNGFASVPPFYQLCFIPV
CYP2C19 act: increases human CYP2C19 enzyme activity; recombinant CYP2C19, luciferin-H EGE luminescence; active compounds read high; 0 = fully inhibited enzyme, 1 = untreated enzyme; AID 1025; activation factor at 5 µM; P33261; 96,000 tested, under 10 active;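 active = activation factor of at least 2 at 5 µM in the primary screen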
CYP2C19 inhib: inhibitors of human CYP2C19; inhibition, % at 5 µM; AID 778; 21% of 96,000 active; P33261; CYP2C19 Supersomes, luciferin-H EGE luminescence, 30 min;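 active = CYP2C19 inhibition above a set limit at 5 µM in the primary screen, cut at about 50% in these data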
CYP2C9 act: increases human cytochrome P450 2C9 activity | 1.4% of 96,000 active | activation factor at 5 µM | recombinant CYP2C9, luciferin-H conversion, luminescence; active compounds read high; factor 1 = untreated enzyme, 0 = blocked;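 active = activation factor of 2 or more for CYP2C9 at a 5 µM dose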
sEH inh: soluble epoxide hydrolase (human) inhibition | P34913 | recombinant human sEH enzymatic activity assay | inhibition, % at 2 µM | 0.34% of 91,000 active; in the data active = inhibition above about 80%
Each line names hits and unclear results; the compound was inactive in the other large screens. This is a sample that favours compounds with a hit; in the whole collection about 27% have one here.

CCc1nc(N2CCCC2C(=O)O)c2oc3ccccc3c2n1 (centres undefined)	none
O=C(CC1(O)C(=O)Nc2ccccc21)c1cccnc1 (centres undefined)	none
O=C(NCc1nc(-c2ccccc2)no1)c1ccc(Br)o1	CYP2C19 inhib 72
Cc1ccc(CSc2nc3c(c(=O)[nH]2)CCC3)cc1	CYP2C9 inhib 56
COc1ccccc1N(CC(=O)Nc1cc(C)on1)S(=O)(=O)c1ccc(Cl)cc1	CYP2C9 inhib 98, CYP2C19 inhib 91
CC(C)(C)c1nnc2sc(SC/C(O)=C(\C#N)c3nc4ccccc4[nH]3)nn2c1=O	CYP2C19 inhib 68.0
OCCSc1c(F)c(SCCO)c(SCCO)c(F)c1SCCO	CYP2C9 inhib 70.2
COc1ccc(CCNC(=O)Cn2c(=O)oc3ccccc32)cc1OC	none
Cc1cc(/C=N/n2cnnc2)c(C)n1-c1cccc(Cl)c1	CYP2C9 inhib 95.2, CYP2C19 inhib 99.4
COc1ccccc1N(C)S(=O)(=O)c1ccc(C(=O)OCC(=O)NCc2ccco2)cc1	CYP2C9 inhib 87.7
Cc1ccc(OCC(=O)n2nc(C)cc2C)c(Br)c1	none (no result: CYP2C9 inhib, CYP2C19 act, CYP2C19 inhib, CYP2C9 act)
CCCOc1c(Cl)cc(/C=N/O)cc1OCC	none
COc1cccc(CN(C)C(=O)c2ccc3nccnc3c2)c1	CYP2C19 inhib 78.2
Cc1ccc(C)c(Cn2nnc3c(=O)[nH]c(C4CCCN(C(=O)C5CCC5)C4)nc32)c1 (centres undefined)	none
O=C1c2ccccc2C(=O)N1CCCc1nc(-c2ccncc2)no1	none
O=C(NNC(=O)c1ccccc1O)c1ccc(Cl)cc1	none
CCOC(=O)c1cccc(N2C(=O)c3ccccc3S2(=O)=O)c1	CYP2C9 inhib 68, CYP2C19 inhib 56
COC(=O)C1=C(O)C(C(=O)OC)C(c2ccc(C)cc2)C(C#N)(C#N)C1c1ccc(C)cc1 (centres undefined)	none (no result: CYP2C9 inhib, CYP2C19 act, CYP2C19 inhib, CYP2C9 act)
Cn1c(OCc2ccc3c(c2)OCO3)nc2c1c(=O)n(Cc1cccc(Cl)c1)c(=O)n2C	none (no result: CYP2C9 inhib, CYP2C19 act, CYP2C19 inhib, CYP2C9 act)
CCCS(=O)(=O)N1CCCC(C(=O)NCCCN2CCN(c3ccccc3F)CC2)C1 (centres undefined)	none
Cc1ccc2[nH]c3c(c2c1)CN(C(=O)CN1CCN(c2ccccc2F)CC1)CC3	CYP2C9 inhib 52.9
CCOC(=O)c1sc(=S)n(-c2ccc3c(c2)OCO3)c1N	CYP2C19 inhib 64 (no result: sEH activator, sEH inh)
COC(=O)C1=C(C)N(C)C(=O)NC1c1ccc(C)cc1 (centres undefined)	CYP2C19 inhib 53.6
COc1ccc(/C=N/NC(N)=S)cc1OC(=O)c1cccc2ccccc12	CYP2C9 inhib 58.0
CC(=O)NC(Cc1ccccc1F)C(=O)NC1CCN(C(=O)c2cnccn2)CC1 (centres undefined)	none
CC(=O)c1cc(-c2ccccc2)n(CC(=O)NC2CCCC2)c1C	none
CCc1cc(C(=O)NNC(=S)NCC2CCCO2)cs1 (centres undefined)	none
Cc1cc(NC(=O)CS(=O)(=O)c2cn(Cc3ccccc3Cl)c3ccccc23)no1	CYP2C9 inhib 67.6
Cc1cc2c(s1)c1cnn(Cc3ccccc3F)c(=O)c1n2C	CYP2C19 inhib 51
O=C(NCCCN1CCOCC1)c1ccc(-n2nc(C(F)(F)F)cc2-c2cccs2)cc1	CYP2C9 inhib 65
Cc1onc(-c2c(F)cccc2Cl)c1C(=O)NCC1COc2ccccc2O1 (centres undefined)	CYP2C9 inhib 59, CYP2C19 inhib 70
O=C(Nc1ccc(-n2cnnn2)cc1)C1CCCN1C(=O)NC1CCCCC1 (centres undefined)	CYP2C9 inhib 58.7, CYP2C19 inhib 66.5
Cc1ccc2c(c1)NC(=O)C(N1CCOCC1)(C(F)(F)F)O2 (centres undefined)	CYP2C19 inhib 55
COC(=O)C1=C(C)Nc2c(c(=O)n(C)c(=O)n2C)C1c1cccs1 (centres undefined)	CYP2C9 inhib 72.7, CYP2C19 inhib 83.4
CC(C)(C)c1cc(C(=O)Nc2cccc3ccccc23)ccn1	none (no result: CYP2C9 inhib, CYP2C19 act, CYP2C19 inhib, CYP2C9 act)
Clc1ccc(Sc2cc(Cl)c(-c3ccccc3)nn2)cc1	CYP2C9 inhib 65.9, CYP2C19 inhib 55.0
CCOc1ccccc1N1CCN(S(=O)(=O)c2ccc(Cl)s2)CC1	none
Cc1cc(C(=O)CSc2nncs2)c(C)n1-c1c(C)n(C)n(-c2ccccc2)c1=O	none
CCCCn1c(SCC(=O)Nc2cc(NC(=O)c3ccco3)ccc2C)nc2ccccc2c1=O	CYP2C9 inhib 74.6, CYP2C19 inhib 71.7
COC(=O)CCCCCC(CCC(=O)OC)NC(C)=O (centres undefined)	none
Cc1cc(C)nc(NC(=O)c2c(-c3c(Cl)cccc3Cl)noc2C)n1	none
CCOC(=O)c1c2c(c(=S)n(-c3ccccc3)c1N)CCC2	CYP2C9 inhib 54, CYP2C19 inhib 60
CN(c1cccc(NS(=O)(=O)c2cccs2)c1)S(C)(=O)=O	none
CCOC(=O)c1c(C)[nH]c(C(=O)COC(=O)CNC(=O)C2CCCCC2)c1C	none (no result: sEH activator, sEH inh)
N/C(=N\OC(=O)C(c1ccccc1)c1ccccc1)c1cccnc1	CYP2C9 inhib 51
CC1CCC(NC(=O)c2cc3c(=O)n(C)c4ccccc4c3n2C)CC1 (centres undefined)	none
Cn1c(=O)oc2cc(S(=O)(=O)NCc3ccccn3)ccc21	none
COC(=O)c1sc(N)c(C(=O)OC)c1CSc1nc2sc3c(c2c(=O)n1C)CCC3	none (no result: CYP2C9 inhib, CYP2C19 act, CYP2C19 inhib, CYP2C9 act)
CCCCN1C(=O)c2ccc(C(=O)Nc3cccc(C)c3C)cc2C1=O	none
Cc1cccc(NC(=O)c2ccc(-n3ccnc3)nc2)c1	CYP2C9 inhib 98, CYP2C19 inhib 100
Cc1c(Cl)cccc1NC(=O)CN1C(=O)CSc2ncccc21	CYP2C19 inhib 63.7, CYP2C9 act 3.6 (no result: sEH activator, sEH inh)
N#Cc1c(SCC(=O)Nc2nccs2)nc2c(c1-c1ccco1)CCCC2	CYP2C9 inhib 69.6
c1ccc(Nc2nnc(SCc3cccc4ccccc34)s2)cc1	CYP2C9 act 2.1
COc1cccc(-c2nc3n(n2)C(c2cccs2)C(C(=O)Nc2cccnc2)=C(C)N3)c1 (centres undefined)	CYP2C9 inhib 98.7, CYP2C19 inhib 77.0 (no result: sEH activator, sEH inh)
CNC(=S)N1N=C(c2ccc(C)cc2)CC1c1ccc(Br)cc1 (centres undefined)	CYP2C9 inhib 92, CYP2C19 inhib 55
CC(=O)N1CCCc2cc(S(=O)(=O)N3CCc4ccccc4C3)ccc21	CYP2C19 inhib 74.4 (no result: sEH activator, sEH inh)
Cc1cc(N2C(=O)CC(N3CCN(c4ccc(C(=O)c5cccs5)cc4)CC3)C2=O)no1 (centres undefined)	CYP2C9 inhib 59
CCOC(=O)c1c(C)[nH]c(C)c1C(=O)CSc1nnc(-c2ccco2)n1Cc1ccccc1	CYP2C9 inhib 98, CYP2C19 inhib 99
C=CCNC(=O)NC(=S)c1ccccc1	none
CCOC(=O)c1c(C)[nH]c(C(=O)COC(=O)CN2C(=O)C3CCCCC3C2=O)c1C (centres undefined)	none
Cc1cccc(N2CCN(CCNC(=O)c3cc4c(s3)CS(=O)(=O)C4)CC2)c1C	CYP2C9 inhib 53
COc1ccc(-n2c(=O)c3ccccc3n(CC(=O)NC3CCCCC3)c2=O)cc1	none
